In the library only some 6.6% were active in any assay of this set; here they are far more common.
KB-V1 MDR tox: qHTS assay for MDR1-selective chemotherapeutics: Primary screen using the drug-selected MDR subline cells KB-V1; KB-V1 MDR cells viability, CellTiter-Glo, 72 h; Potency, µM (doses to about 46.1 µM), most hits filed as cytotoxic; actives 3.4% (n = 400,000); also: nearly all actives have a fitted effect of over 60% in size
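Compound-treated KB-V1 multidrug-resistant cells, 72 h, 37 degrees C; viability by CellTiter-Glo. Fitted qHTS curves give the values.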
TSG101-PTAP inh: qHTS Assay for Iinhibitors of HIV-1 Budding by Blocking the Interaction of PTAP/TSG101 | 340,000 tested, under 10 active | Potency, µM (titrated, usually from 115 µM), usual class: inhibitors | Fluorescence polarization, FITC-PTAP peptide / Tsg101 binding | Tumor susceptibility gene 101 protein (Homo sapiens), Q99816; active = well fitted inhibition curve with a large enough effect in the main read-out, with a control signal flat, not every such curve was filed as active; inconclusive = small, poorly fitted or top-dose-only effect, or effect the other way, or a change in a side signal; inactive = no such curve, though single readings can be large or run the other way
Target sequence (Q99816 whole entry, looked up): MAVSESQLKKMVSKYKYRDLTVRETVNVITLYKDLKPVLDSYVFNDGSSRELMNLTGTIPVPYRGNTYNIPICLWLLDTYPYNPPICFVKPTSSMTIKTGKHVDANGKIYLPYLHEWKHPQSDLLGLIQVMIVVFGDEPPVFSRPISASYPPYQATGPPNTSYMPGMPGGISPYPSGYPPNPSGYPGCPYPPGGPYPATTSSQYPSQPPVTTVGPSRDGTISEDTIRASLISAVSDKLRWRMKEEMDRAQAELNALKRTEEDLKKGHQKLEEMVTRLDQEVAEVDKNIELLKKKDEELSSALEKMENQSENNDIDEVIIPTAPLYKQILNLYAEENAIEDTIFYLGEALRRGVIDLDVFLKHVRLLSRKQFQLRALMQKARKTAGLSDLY
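Fluorescence polarization binding of Tsg101 binding domain (10 uM final) to FITC-labeled PTAP peptide (50 nM final) in HEPES pH 7.5 buffer with NaCl, Tween 20, EDTA, TCEP. Compounds added before peptide; binding 20 min at RT.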
RGS4 inhibitor: Inhibitors of Regulator of G Protein Signaling (RGS) 4: qHTS | AID 504845, 2011 | Regulator of G-protein signaling 4 (Homo sapiens), P49798 | Potency, µM (titrated, usually from 114 µM), hits mostly inhibitors | Transcreener GDP fluorescence polarization, RGS4-accelerated GTP hydrolysis | actives 0.039% (n = 390,000); also: nearly all actives have a fitted effect of over 75% in size
Target sequence (P49798 whole entry, looked up): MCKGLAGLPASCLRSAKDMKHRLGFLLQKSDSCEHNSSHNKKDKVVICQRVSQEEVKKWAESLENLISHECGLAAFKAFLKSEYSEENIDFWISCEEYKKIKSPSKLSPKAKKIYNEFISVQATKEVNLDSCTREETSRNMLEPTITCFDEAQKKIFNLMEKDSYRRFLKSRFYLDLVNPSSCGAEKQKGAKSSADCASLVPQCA
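MLSMR compounds (23 nl, pin-transferred) preincubated 10 min at room temperature with a 500nM (2x) first reagent, then RGS4 at 900nM (2x) plus Transcreener GDP mix added; fluorescence polarization (620/688 nm) read before and after 90 min at 30 °C.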
SW480 rerep: A quantitative high throughput screen for small molecules that induce DNA re-replication in SW480 colon adenocarcinoma cells; Potency, µM (top dose mostly 46.1 µM), most hits filed as activators; actives 1.8% (n = 340,000); SW480 DNA re-replication, Hoechst DNA content imaging, 48 h; also: nearly all actives have a fitted effect of over 55% in size
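Image-based read-out: total Hoechst fluorescence of nuclei (405 nm excitation, 500-530 nm emission), with hits raising the fraction of high-intensity nuclei. SW480 colon cells incubated 48 hr with compounds at 37 C.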
MCF10A rerep: A quantitative high throughput screen for small molecules that induce DNA re-replication in MCF 10a normal breast cells; MCF 10A DNA re-replication, Hoechst nuclear intensity, 48 h; Potency, µM (top dose mostly 46.1 µM), most hits filed as activators; actives 2.9% (n = 350,000); also: nearly all actives have a fitted effect of over 50% in size
KB-3-1 cytotox: qHTS assay for MDR1-selective chemotherapeutics: Primary screen using the parental adenocarcinoma cell KB-3-1. KB-3-1 viability, CellTiter-Glo ATP luminescence, 72 h. Potency, µM (top dose mostly 46.1 µM), most hits filed as cytotoxic. actives 1.4% (n = 400,000). AID 1347075, 2019; also: nearly all actives have a fitted effect of over 60% in size
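Cytotoxicity in the drug-sensitive parental line KB-3-1 was scored as loss of CellTiter-Glo luminescence following 72 h incubation with compound. Values come from curve fitting of normalized concentration-response data.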
Hits are given with their value; [ ] = remark or other dose. Unless noted, calls follow the shape of the dose curve; as a rule, active = well fitted curve in the direction sought with a large enough effect; inconclusive = small, poorly fitted or top-dose-only effect, or another doubt; inactive = no such curve, though single readings can be large; an effect the other way counts as inactive or inconclusive.

Results for S=C(Nc1ccc2nc(-c3ccccn3)c(-c3ccccn3)nc2c1)N1CCCCC1 ?
KB-V1 MDR tox: inactive; TSG101-PTAP inh: inactive; RGS4 inhibitor: inactive; SW480 rerep: inconclusive; MCF10A rerep: inactive; KB-3-1 cytotox: inactive

What do the screens show for `CCOC(=O)c1[nH]c(C)c(CCC(=O)NCc2ccccc2Cl)c1C`?
KB-V1 MDR tox: inactive; RGS4 inhibitor: inactive; KB-3-1 cytotox: inactive

What do the screens show for `CC(C)C(=O)N1c2ncnn2C2(CCCCC2)[C@@H]2CCCC[C@@H]21`?
KB-V1 MDR tox: inactive; RGS4 inhibitor: inactive; KB-3-1 cytotox: inactive

What do the screens show for `Cn1cnc([N+](=O)[O-])c1S(=O)(=O)Nc1ccccc1`?
KB-V1 MDR tox: inconclusive; TSG101-PTAP inh: inactive; RGS4 inhibitor: inactive; SW480 rerep: inconclusive; MCF10A rerep: inconclusive; KB-3-1 cytotox: inconclusive

What do the screens show for `Cc1c(C(=O)NCc2ccccc2Cl)sc2nc3n(c(=O)c12)CCCCC3`?
KB-V1 MDR tox: inactive; RGS4 inhibitor: inactive; KB-3-1 cytotox: inactive

Results for CN(CC(=O)Nc1ccccc1Cl)CC(=O)Nc1sc2c(c1C(N)=O)CCC2 ?
KB-V1 MDR tox: inactive; TSG101-PTAP inh: inactive; RGS4 inhibitor: inactive; SW480 rerep: inconclusive; MCF10A rerep: 3.3µM; KB-3-1 cytotox: inactive

What do the screens show for `CCCCCCCCNC(=S)NCCN1CCCCC1`?
KB-V1 MDR tox: inconclusive; TSG101-PTAP inh: inactive; RGS4 inhibitor: inactive; SW480 rerep: inconclusive; MCF10A rerep: 12µM; KB-3-1 cytotox: inactive

What do the screens show for `CCN(CC)c1ccc2cc(-c3nc4ccccc4[nH]3)c(=O)oc2c1`?
KB-V1 MDR tox: inconclusive; TSG101-PTAP inh: inconclusive; RGS4 inhibitor: inactive; SW480 rerep: 5.17µM; MCF10A rerep: 4.11µM; KB-3-1 cytotox: inconclusive

What do the screens show for `CN(c1nnc(NC(=O)Nc2ccc(Br)cc2)s1)C1CCCCC1`?
KB-V1 MDR tox: inactive; RGS4 inhibitor: inactive; KB-3-1 cytotox: inactive

Results for CCOC(=O)c1nc(NNC(=O)c2ccc([N+](=O)[O-])cc2)sc1C ?
KB-V1 MDR tox: inconclusive; TSG101-PTAP inh: inactive; RGS4 inhibitor: inactive; SW480 rerep: 3.66µM; MCF10A rerep: inactive; KB-3-1 cytotox: 18.4µM

Results for Cc1cc(N2C(=O)C(O)=C(C(=O)c3cc4ccccc4o3)C2c2cccc(Br)c2)no1 (configuration not stated) ?
KB-V1 MDR tox: inconclusive; TSG101-PTAP inh: inactive; RGS4 inhibitor: inactive; SW480 rerep: inactive; MCF10A rerep: 18.4µM; KB-3-1 cytotox: inactive

Results for O=C(CC1(O)C(=O)N(CCc2ccccc2)c2ccc(Br)cc21)c1ccccc1O (configuration not stated) ?
RGS4 inhibitor: inactive

Results for COc1cccc(N2CCN(C(=O)c3ccc(CS(=O)Cc4ccc(Cl)cc4)o3)CC2)c1 (configuration not stated) ?
KB-V1 MDR tox: 16µM; TSG101-PTAP inh: inactive; RGS4 inhibitor: inactive; SW480 rerep: inactive; MCF10A rerep: inactive; KB-3-1 cytotox: inactive

Results for CCCC(C(=O)Nc1ccc(S(=O)(=O)N2CCOCC2)cc1)c1ccccc1 (configuration not stated) ?
KB-V1 MDR tox: inactive; TSG101-PTAP inh: inactive; RGS4 inhibitor: inactive; SW480 rerep: 0.23µM; MCF10A rerep: inconclusive; KB-3-1 cytotox: inactive

How did CCOC(=O)c1oc2ccc(CNCCO)c(Cl)c2c1C do in these assays?
KB-V1 MDR tox: inconclusive; TSG101-PTAP inh: inactive; RGS4 inhibitor: inactive[11.4 µM]; SW480 rerep: inactive; MCF10A rerep: inactive; KB-3-1 cytotox: inactive

How did CC(=O)NNC(=O)c1[nH]c2ccc(Br)cc2c1-c1ccccc1 do in these assays?
KB-V1 MDR tox: inactive; TSG101-PTAP inh: inactive; RGS4 inhibitor: inactive; SW480 rerep: inconclusive; MCF10A rerep: inactive; KB-3-1 cytotox: inactive

Results for COc1ccc(NS(=O)(=O)c2ccc(N3CCOCC3)c(NC(=O)c3ccc(OC)cc3)c2)cc1 ?
KB-V1 MDR tox: 18µM; TSG101-PTAP inh: inactive; RGS4 inhibitor: inactive; SW480 rerep: inactive; MCF10A rerep: inactive; KB-3-1 cytotox: inactive

What do the screens show for `CC(C)(C)C1CCC2(CC1)C(C#N)=C(SCC(=O)Nc1ccccc1)NC(=O)C2C#N` (configuration not stated)?
KB-V1 MDR tox: inactive; TSG101-PTAP inh: inactive; RGS4 inhibitor: inactive; SW480 rerep: inconclusive; MCF10A rerep: 9.2µM; KB-3-1 cytotox: inconclusive

What do the screens show for `CC(C)(C)NC(=O)NC(=O)CN1CCN(C(c2ccccc2)c2ccccc2)CC1`?
KB-V1 MDR tox: 21µM; TSG101-PTAP inh: inactive; RGS4 inhibitor: inactive; SW480 rerep: inactive; MCF10A rerep: inactive; KB-3-1 cytotox: inactive

How did Cc1ccccc1/C=C1\CCCc2ccccc2C1=O do in these assays?
KB-V1 MDR tox: inactive; TSG101-PTAP inh: inactive; RGS4 inhibitor: inactive; SW480 rerep: inactive; MCF10A rerep: inconclusive; KB-3-1 cytotox: inactive

Results for COc1ccc(Nc2cc(C(=O)NCCCN3CCN(c4ccc(OC)cc4)CC3)c3ccccc3n2)cc1 ?
RGS4 inhibitor: inactive

How did COc1ccccc1CNC(=O)CCCn1c(=O)c2cccn2c2ccccc21 do in these assays?
RGS4 inhibitor: inactive

Results for Cc1ccc(CN(C(=O)c2cc3ccccc3oc2=O)C2CCS(=O)(=O)C2)cc1 (configuration not stated) ?
KB-V1 MDR tox: 14.6µM; TSG101-PTAP inh: inactive; RGS4 inhibitor: inactive; SW480 rerep: inactive; MCF10A rerep: inactive; KB-3-1 cytotox: inactive

How did CN(c1ccccc1)S(=O)(=O)c1cc(C(=O)N2CCN(c3ccccn3)CC2)ccc1Cl do in these assays?
KB-V1 MDR tox: 23.1µM; TSG101-PTAP inh: inactive; RGS4 inhibitor: inactive; SW480 rerep: inactive; MCF10A rerep: inactive; KB-3-1 cytotox: inconclusive

Results for Cc1cc(C)cc(NC(=O)C2CCC(CNS(=O)(=O)c3ccc4c(c3)C(C)(C)C(=O)N4C)CC2)c1 (configuration not stated) ?
KB-V1 MDR tox: inactive; RGS4 inhibitor: inactive; KB-3-1 cytotox: 18.4µM

How did CC(C)(C)NC(=O)C(c1ccccn1)N(C(=O)c1csnn1)C1CCCCC1 (configuration not stated) do in these assays?
KB-V1 MDR tox: inactive; TSG101-PTAP inh: inactive; RGS4 inhibitor: inactive; SW480 rerep: inactive; MCF10A rerep: inactive; KB-3-1 cytotox: inactive

Results for COc1cc(NC(=S)Nc2ccc(S(=O)(=O)N3CCOCC3)cc2)cc(OC)c1OC ?
KB-V1 MDR tox: inactive; TSG101-PTAP inh: inactive; RGS4 inhibitor: inactive; SW480 rerep: inactive; MCF10A rerep: inactive; KB-3-1 cytotox: inactive

Results for O=C(COc1ccccc1F)N1CCN(S(=O)(=O)/C=C/c2ccccc2)CC1 ?
KB-V1 MDR tox: 14.6µM; TSG101-PTAP inh: inactive; RGS4 inhibitor: inactive; SW480 rerep: inactive; MCF10A rerep: inactive; KB-3-1 cytotox: inactive

Compound activity deposited in PubChem BioAssay by National Center for Advancing Translational Sciences (NCATS).
